According to PubChem BioAssay AID1159580 (chemical genetic matrix, 2015):
Among all 5,500 compounds or so, about 2,000 (36%) were called active. Another 18% or so got no clear call; they are omitted. Cut-off read from the data, not from the text of the source: active = normalized growth mostly below about 0.91 (no sharp cut-off); inconclusive = no clear call, values can overlap the other calls; inactive = mostly above about 0.92. The list shows a part of the results.

Assay: chemical genetic growth profiling, strain panel (AID 1159580);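 note: tested at 20 µM; growth read once vehicle control cultures reached saturation at 30 °C; 1 = growth at the plate median or of vehicle wells; lower values mean less growth of the strain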
Conditions: S. cerevisiae deletion strains, growth OD

Measured: normalized growth

COC1C=CC23c4cc5c(cc4CN(CC2O)[C@@H]3C1)OCO5 (stereo partly specified)
inactive: locus YAL021C, strain ccr4, stronger effect = lower value 0.974 | locus YAL026C, strain drs2, stronger effect = lower value 0.956 | locus YAL030W, strain snc1, stronger effect = lower value 0.989 | locus YBL061C, strain skt5, stronger effect = lower value 0.967 | locus YBR009C, strain hhf1, stronger effect = lower value 0.969 | locus YBR021W, strain FUR4, stronger effect = lower value 1.01 | locus YBR023C, strain chs3, stronger effect = lower value 0.966 | locus YBR171W, strain sec66, stronger effect = lower value 0.962 | locus YBR229C, strain ROT2, stronger effect = lower value 1.01 | locus YBR231C, strain swc5, stronger effect = lower value 0.963 | locus YBR279W, strain paf1, stronger effect = lower value 0.971 | locus YCL011C, strain gbp2, stronger effect = lower value 0.956 | locus YCL016C, strain dcc1, stronger effect = lower value 0.992 | locus YCL029C, strain bik1, stronger effect = lower value 1 | locus YCL069W, strain vba3, stronger effect = lower value 0.948 | locus YCR088W, strain abp1, stronger effect = lower value 0.971 | locus YDL005C, strain med2, stronger effect = lower value 0.944 | locus YDL035C, strain GPR1, stronger effect = lower value 1.01 | locus YDL040C, strain nat1, stronger effect = lower value 0.975 | locus YDL074C, strain BRE1, stronger effect = lower value 1.05 | locus YDL101C, strain DUN1, stronger effect = lower value 1.04 | locus YDL134C, strain PPH21, stronger effect = lower value 1.03 | locus YDL185W, strain tfp1, stronger effect = lower value 1 | locus YDL192W, strain arf1, stronger effect = lower value 0.982 | locus YDR001C, strain nth1, stronger effect = lower value 0.979 | locus YDR069C, strain doa4, stronger effect = lower value 0.944 | locus YDR101C, strain arx1, stronger effect = lower value 0.962 | locus YDR137W, strain rgp1, stronger effect = lower value 0.933 | locus YDR159W, strain sac3, stronger effect = lower value 0.964 | locus YDR162C, strain NBP2, stronger effect = lower value 1.03 | locus YDR195W, strain ref2 0.962 | locus YDR297W, strain sur2, stronger effect = lower value 0.977 | locus YDR318W, strain mcm21, stronger effect = lower value 0.995 | locus YDR334W, strain swr1, stronger effect = lower value 0.966 | locus YDR335W, strain msn5, stronger effect = lower value 0.959 | locus YDR388W, stronger effect = lower value 1 | locus YDR392W, strain spt3, stronger effect = lower value 1.06 | locus YDR502C, strain sam2, stronger effect = lower value 1.01 | locus YEL003W, strain gim4, stronger effect = lower value 0.972 | locus YEL037C, strain rad23, stronger effect = lower value 0.973 | locus YEL061C, strain CIN8 (second series), stronger effect = lower value 0.945 | locus YER015W, strain faa2, stronger effect = lower value 0.986 | locus YER016W, strain bim1, stronger effect = lower value 0.971 | locus YER110C, stronger effect = lower value 1 | locus YER111C, strain swi4, stronger effect = lower value 0.961 | locus YER155C, strain BEM2 (second series), stronger effect = lower value 0.978 | locus YER155C, strain BEM2, stronger effect = lower value 0.997 | locus YER167W, strain BCK2, stronger effect = lower value 0.992 | locus YFR010W, strain ubp6, stronger effect = lower value 0.939 | locus YGL078C, strain dbp3, stronger effect = lower value 1.03 | locus YGL086W, strain mad1, stronger effect = lower value 0.999 | locus YGL167C, strain pmr1, stronger effect = lower value 0.971 | locus YGL173C, strain kem1, stronger effect = lower value 0.968 | locus YGL227W, strain vid30, stronger effect = lower value 0.979 | locus YGL240W, strain doc1, stronger effect = lower value 0.999 | locus YGL248W, strain PDE1, stronger effect = lower value 1.04 | locus YGL253W, strain hxk2, stronger effect = lower value 0.951 | locus YGR135W, strain pre9, stronger effect = lower value 1.05 | locus YGR229C, strain SMI1, stronger effect = lower value 1.06 | locus YGR252W, strain gcn5, stronger effect = lower value 1.09 | locus YHR013C, strain ard1, stronger effect = lower value 0.95 | locus YHR027C, strain rpn1, stronger effect = lower value 0.977 | locus YHR079C, strain IRE1 (second series), stronger effect = lower value 1.01 | locus YHR094C, strain hxt1, stronger effect = lower value 0.992 | locus YHR129C, strain ARP1, stronger effect = lower value 1.02 | locus YHR142W, strain chs7, stronger effect = lower value 0.956 | locus YHR200W, strain rpn10, stronger effect = lower value 1.01 | locus YIL066C, strain RNR3, stronger effect = lower value 1.02 | locus YIL073C, strain SPO22, stronger effect = lower value 0.964 | locus YIL125W, strain kgd1, stronger effect = lower value 0.981 | locus YIR030C, strain dcg1, stronger effect = lower value 1 | locus YJL092W, strain hpr5, stronger effect = lower value 0.948 | locus YJL095W, strain BCK1 (second series), stronger effect = lower value 0.965 | locus YJL095W, strain BCK1, stronger effect = lower value 1.08 | locus YJL115W, strain asf1, stronger effect = lower value 0.988 | locus YJL129C, strain trk1, stronger effect = lower value 0.976 | locus YJL134W, strain LCB3, stronger effect = lower value 1 | locus YJL154C, strain vps35, stronger effect = lower value 0.968 | locus YJL164C, strain tpk1, stronger effect = lower value 0.973 | locus YJL166W, strain qcr8, stronger effect = lower value 0.965 | locus YJL168C, strain set2, stronger effect = lower value 1.01 | locus YJL187C, strain SWE1 (second series), stronger effect = lower value 1.04 | locus YJL187C, strain SWE1, stronger effect = lower value 0.957 | locus YKL009W, strain mrt4, stronger effect = lower value 1.02 | locus YKL068W, stronger effect = lower value 1 | locus YKL085W, strain MDH1 (second series), stronger effect = lower value 1.01 | locus YKL085W, strain MDH1, stronger effect = lower value 1.01 | locus YKL160W, strain elf1, stronger effect = lower value 0.995 | locus YKR001C, strain vps1, stronger effect = lower value 0.978 | locus YKR026C, strain gcn3, stronger effect = lower value 0.983 | locus YKR091W, strain srl3, stronger effect = lower value 0.98 | locus YLL001W, strain dnm1, stronger effect = lower value 0.973 | locus YLL026W, stronger effect = lower value 1 | locus YLL041C, strain sdh2, stronger effect = lower value 0.969 | locus YLR027C, strain aat2, stronger effect = lower value 0.991 | locus YLR039C, strain RIC1, stronger effect = lower value 1.06 | locus YLR058C, strain SHM2, stronger effect = lower value 1.02 | locus YLR102C, strain apc9, stronger effect = lower value 0.995 | locus YLR221C, strain rsa3, stronger effect = lower value 0.956 | locus YLR258W, strain gsy2, stronger effect = lower value 0.97 | locus YLR262C, strain YPT6 (second series), stronger effect = lower value 0.917 | locus YLR262C, strain YPT6, stronger effect = lower value 1.07 | locus YLR268W, strain sec22, stronger effect = lower value 0.974 | locus YLR320W, strain mms22, stronger effect = lower value 0.975 | locus YLR342W, strain FKS1, stronger effect = lower value 0.99 | locus YLR357W, strain rsc2, stronger effect = lower value 0.967 | locus YLR370C, strain arc18, stronger effect = lower value 0.949 | locus YLR371W, strain rom2, stronger effect = lower value 0.976 | locus YLR384C, strain iki3, stronger effect = lower value 0.966 | locus YLR418C, strain cdc73, stronger effect = lower value 1.04 | locus YML016C, strain PPZ1, stronger effect = lower value 1.01 | locus YML032C, strain rad52, stronger effect = lower value 0.98 | locus YML120C, strain ndi1, stronger effect = lower value 1 | locus YML124C, strain tub3, stronger effect = lower value 0.991 | locus YMR058W, strain fet3, stronger effect = lower value 0.983 | locus YMR078C, strain ctf18, stronger effect = lower value 1.01 | locus YMR125W, strain sto1, stronger effect = lower value 0.922 | locus YMR129W, stronger effect = lower value 0.991 | locus YMR205C, strain PFK2, stronger effect = lower value 0.998 | locus YMR223W, strain ubp8, stronger effect = lower value 0.998 | locus YMR231W, strain pep5, stronger effect = lower value 0.974 | locus YMR263W, strain SAP30, stronger effect = lower value 1.03 | locus YMR307W, strain GAS1, stronger effect = lower value 1.06 | locus YNL067W, strain RPL9B, stronger effect = lower value 1.04 | locus YNL071W, strain lat1, stronger effect = lower value 0.97 | locus YNL153C, strain GIM3, stronger effect = lower value 1.04 | locus YNL209W, strain ssb2, stronger effect = lower value 0.981 | locus YNL233W, strain BNI4, stronger effect = lower value 1.04 | locus YNL248C, strain rpa49, stronger effect = lower value 0.949 | locus YNL250W, strain rad50, stronger effect = lower value 1.03 | locus YNL271C, strain bni1, stronger effect = lower value 0.988 | locus YNL298W, strain CLA4, stronger effect = lower value 0.994 | locus YNL307C, strain MCK1, stronger effect = lower value 1.01 | locus YNL322C, strain KRE1 (second series), stronger effect = lower value 0.935 | locus YNR049C, strain mso1, stronger effect = lower value 0.975 | locus YNR052C, strain pop2, stronger effect = lower value 0.997 | locus YOL012C, strain htz1 0.915 | locus YOL147C, strain pex11, stronger effect = lower value 1 | locus YOR001W, strain rrp6, stronger effect = lower value 0.978 | locus YOR061W, strain CKA2, stronger effect = lower value 0.996 | locus YOR069W, strain VPS5, stronger effect = lower value 1.01 | locus YOR070C, strain gyp1, stronger effect = lower value 0.999 | locus YOR080W, strain dia2, stronger effect = lower value 0.976 | locus YOR106W, strain vam3, stronger effect = lower value 0.992 | locus YOR136W, strain idh2, stronger effect = lower value 1 | locus YOR144C, strain elg1, stronger effect = lower value 0.995 | locus YOR184W, strain ser1, stronger effect = lower value 0.967 | locus YOR265W, strain rbl2, stronger effect = lower value 0.99 | locus YOR270C, strain vph1, stronger effect = lower value 0.847 | locus YOR290C, strain snf2, stronger effect = lower value 0.976 | locus YOR316C, strain cot1, stronger effect = lower value 1 | locus YPL051W, strain arl3, stronger effect = lower value 0.99 | locus YPL055C, strain LGE1, stronger effect = lower value 1.03 | locus YPL078C, strain atp4, stronger effect = lower value 0.986 | locus YPL106C, strain sse1, stronger effect = lower value 0.982 | locus YPL240C, strain hsp82, stronger effect = lower value 0.965 | locus YPR119W, strain clb2, stronger effect = lower value 0.994 | locus YPR141C, strain kar3, stronger effect = lower value 0.993 | locus YPR163C, strain tif3, stronger effect = lower value 1 | locus YPR167C, strain met16, stronger effect = lower value 1 | strain wtn01, stronger effect = lower value 1
